# Experimental data reported in publication PMC7862700, “An all-to-all approach to the identification of sequence-specific readers for epigenetic DNA modifications on cytosine”.
# Key:
# Test in all cases: DAPPL (digital affinity profiling via proximity ligation, sequencing); 10 mM Tris-HCl pH 7.5, 50 mM NaCl, 1 mM DTT, 4% glycerol, room temperature, 30 min; GST-TFs on glutathione beads, 16-mer random dsDNA library, 0.1% formaldehyde crosslink after washing; high values mean tight binding
# FEV = target: T1, FEV (Homo sapiens, UniProt Q99581 1-238); conditions: protein: recombinant; tags: N-terminal GST; dsDNA, one strand shown
# T1 sequence: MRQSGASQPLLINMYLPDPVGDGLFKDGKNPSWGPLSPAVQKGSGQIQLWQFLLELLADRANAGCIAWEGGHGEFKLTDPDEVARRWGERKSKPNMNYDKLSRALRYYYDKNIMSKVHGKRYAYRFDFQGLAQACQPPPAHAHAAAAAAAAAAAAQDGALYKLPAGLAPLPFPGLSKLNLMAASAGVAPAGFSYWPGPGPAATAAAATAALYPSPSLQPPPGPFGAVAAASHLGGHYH
# In short: (§1)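 GST fusions of human transcription factors were expressed in yeast and captured with glutathione beads. Once given DNA barcodes and pooled alongside a tag-only sample, they were incubated for 30 min at room temperature with 200 nmole of a random double-stranded 16-mer DNA library in Tris/NaCl/DTT/glycerol buffer, then washed, crosslinked (0.1% formaldehyde), proximity-ligated, PCR-amplified and sequenced on an Illumina NextSeq500. The binding signal of each hexamer is its read frequency for a factor divided by its frequency for the tag-only sample.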
# ETV5 = ETV5 (Homo sapiens, UniProt P41161 1-510); conditions: protein: recombinant; tags: N-terminal GST; dsDNA, one strand shown
# In short: as §1
# HSF1 = HSF1 (Homo sapiens, UniProt Q00613 1-529); conditions: protein: recombinant; tags: N-terminal GST; chain copies: 3; dsDNA, one strand shown
# In short: as §1
# SPIC = target: T2, SPIC (Homo sapiens, UniProt Q8N5J4 1-248); conditions: protein: recombinant; tags: N-terminal GST; dsDNA, one strand shown
# T2 sequence: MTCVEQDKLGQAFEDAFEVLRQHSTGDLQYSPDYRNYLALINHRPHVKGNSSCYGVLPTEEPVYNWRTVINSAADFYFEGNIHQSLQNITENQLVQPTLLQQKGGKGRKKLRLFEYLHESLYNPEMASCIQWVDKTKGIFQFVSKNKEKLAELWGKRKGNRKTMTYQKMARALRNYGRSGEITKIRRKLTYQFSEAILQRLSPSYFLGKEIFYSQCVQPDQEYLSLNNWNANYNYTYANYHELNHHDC
# In short: as §1
# ELF4 = ELF4 (Homo sapiens, UniProt Q99607 1-663); conditions: protein: recombinant; tags: N-terminal GST; dsDNA, one strand shown
# In short: as §1
# ELK4 = target: T3, ELK4 (Homo sapiens, UniProt P28324-2 1-405); conditions: protein: recombinant; tags: N-terminal GST; dsDNA, one strand shown
# T3 sequence: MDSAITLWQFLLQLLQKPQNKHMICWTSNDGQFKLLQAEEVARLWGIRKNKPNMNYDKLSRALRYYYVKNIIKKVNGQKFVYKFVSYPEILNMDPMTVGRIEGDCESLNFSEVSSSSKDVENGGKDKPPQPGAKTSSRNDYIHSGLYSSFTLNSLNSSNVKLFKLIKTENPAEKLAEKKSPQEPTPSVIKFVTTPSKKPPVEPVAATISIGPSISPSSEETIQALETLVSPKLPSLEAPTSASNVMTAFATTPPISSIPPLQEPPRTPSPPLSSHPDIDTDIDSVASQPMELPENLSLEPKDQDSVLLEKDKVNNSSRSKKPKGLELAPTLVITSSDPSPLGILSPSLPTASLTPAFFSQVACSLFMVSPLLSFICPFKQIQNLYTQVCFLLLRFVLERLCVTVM
# In short: as §1
# ETV2 = target: T4, ETV2 (Homo sapiens, UniProt O00321 1-342); conditions: protein: recombinant; tags: N-terminal GST; dsDNA, one strand shown
# T4 sequence: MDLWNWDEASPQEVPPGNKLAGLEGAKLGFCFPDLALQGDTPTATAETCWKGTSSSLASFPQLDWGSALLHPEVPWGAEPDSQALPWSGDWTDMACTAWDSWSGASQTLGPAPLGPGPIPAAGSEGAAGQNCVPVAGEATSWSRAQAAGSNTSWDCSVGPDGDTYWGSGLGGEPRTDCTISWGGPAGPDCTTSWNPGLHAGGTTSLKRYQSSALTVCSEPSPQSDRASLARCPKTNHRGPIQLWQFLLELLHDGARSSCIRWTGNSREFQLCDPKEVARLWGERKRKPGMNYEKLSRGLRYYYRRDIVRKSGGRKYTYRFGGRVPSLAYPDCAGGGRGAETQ
# In short: as §1
# ELF3 = target: T5, ELF3 (Homo sapiens, UniProt P78545 1-371); conditions: protein: recombinant; tags: N-terminal GST; dsDNA, one strand shown
# T5 sequence: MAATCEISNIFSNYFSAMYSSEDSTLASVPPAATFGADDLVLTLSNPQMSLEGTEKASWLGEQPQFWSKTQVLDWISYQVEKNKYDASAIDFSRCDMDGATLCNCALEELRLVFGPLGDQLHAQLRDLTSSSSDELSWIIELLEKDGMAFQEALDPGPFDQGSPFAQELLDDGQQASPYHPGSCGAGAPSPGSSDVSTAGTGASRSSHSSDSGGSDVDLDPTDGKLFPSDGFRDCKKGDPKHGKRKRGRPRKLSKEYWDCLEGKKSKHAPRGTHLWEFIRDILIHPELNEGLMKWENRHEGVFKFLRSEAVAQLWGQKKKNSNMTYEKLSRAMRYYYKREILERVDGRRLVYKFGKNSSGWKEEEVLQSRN
# In short: as §1
# CRX = CRX (Homo sapiens, UniProt O43186 1-299); conditions: protein: recombinant; tags: N-terminal GST; dsDNA, one strand shown
# In short: as §1
# ETV1 = ETV1 (Homo sapiens, UniProt P50549 1-477); conditions: protein: recombinant; tags: N-terminal GST; dsDNA, one strand shown
# In short: as §1
# ERF = target: T6, ERF (Homo sapiens, UniProt P50548 1-548); conditions: protein: recombinant; tags: N-terminal GST; dsDNA, one strand shown
# T6 sequence: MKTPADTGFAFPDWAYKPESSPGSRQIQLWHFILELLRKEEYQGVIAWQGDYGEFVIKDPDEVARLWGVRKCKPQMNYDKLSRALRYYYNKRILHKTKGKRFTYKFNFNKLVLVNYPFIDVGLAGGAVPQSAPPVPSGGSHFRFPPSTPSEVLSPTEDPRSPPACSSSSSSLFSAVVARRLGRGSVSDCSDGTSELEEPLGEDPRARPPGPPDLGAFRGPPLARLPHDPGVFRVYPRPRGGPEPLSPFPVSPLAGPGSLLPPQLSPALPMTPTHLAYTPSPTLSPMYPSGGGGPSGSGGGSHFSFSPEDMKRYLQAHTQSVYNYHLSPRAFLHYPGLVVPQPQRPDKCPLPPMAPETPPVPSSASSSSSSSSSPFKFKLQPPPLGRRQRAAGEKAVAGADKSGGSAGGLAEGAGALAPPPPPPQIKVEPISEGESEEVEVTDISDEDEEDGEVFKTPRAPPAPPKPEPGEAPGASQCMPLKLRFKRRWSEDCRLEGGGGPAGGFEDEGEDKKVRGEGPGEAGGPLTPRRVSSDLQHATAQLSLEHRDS
# In short: as §1
# ETV3L = target: T7, ETV3L (Homo sapiens, UniProt Q6ZN32 1-361); conditions: protein: recombinant; tags: N-terminal GST; dsDNA, one strand shown
# T7 sequence: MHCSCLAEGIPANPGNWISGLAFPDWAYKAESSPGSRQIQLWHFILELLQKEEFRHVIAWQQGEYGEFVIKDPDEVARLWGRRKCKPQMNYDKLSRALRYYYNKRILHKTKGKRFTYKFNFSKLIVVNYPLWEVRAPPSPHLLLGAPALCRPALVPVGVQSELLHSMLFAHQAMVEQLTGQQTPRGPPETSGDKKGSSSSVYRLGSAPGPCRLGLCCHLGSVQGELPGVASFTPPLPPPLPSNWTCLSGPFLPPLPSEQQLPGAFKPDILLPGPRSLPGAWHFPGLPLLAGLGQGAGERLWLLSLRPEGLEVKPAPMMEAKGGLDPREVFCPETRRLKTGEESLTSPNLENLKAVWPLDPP
# In short: as §1
# ETS2 = target: T8, ETS2 (Homo sapiens, UniProt P15036 1-469); conditions: protein: recombinant; tags: N-terminal GST; dsDNA, one strand shown
# T8 sequence: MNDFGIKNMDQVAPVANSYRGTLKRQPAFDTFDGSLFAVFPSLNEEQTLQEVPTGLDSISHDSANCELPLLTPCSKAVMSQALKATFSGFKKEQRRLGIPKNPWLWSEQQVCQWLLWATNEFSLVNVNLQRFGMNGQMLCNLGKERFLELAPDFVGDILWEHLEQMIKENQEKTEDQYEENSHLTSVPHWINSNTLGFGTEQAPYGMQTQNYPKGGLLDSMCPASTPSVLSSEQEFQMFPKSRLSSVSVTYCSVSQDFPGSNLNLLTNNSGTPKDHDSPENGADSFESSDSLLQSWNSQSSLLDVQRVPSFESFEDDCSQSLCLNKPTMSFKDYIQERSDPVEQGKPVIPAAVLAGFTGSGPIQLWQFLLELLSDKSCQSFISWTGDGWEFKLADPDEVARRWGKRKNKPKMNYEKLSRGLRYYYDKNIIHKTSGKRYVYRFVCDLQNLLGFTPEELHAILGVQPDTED
# In short: as §1
# SPDEF = target: T9, SPDEF (Homo sapiens, UniProt O95238 1-335); conditions: protein: recombinant; tags: N-terminal GST; dsDNA, one strand shown
# T9 sequence: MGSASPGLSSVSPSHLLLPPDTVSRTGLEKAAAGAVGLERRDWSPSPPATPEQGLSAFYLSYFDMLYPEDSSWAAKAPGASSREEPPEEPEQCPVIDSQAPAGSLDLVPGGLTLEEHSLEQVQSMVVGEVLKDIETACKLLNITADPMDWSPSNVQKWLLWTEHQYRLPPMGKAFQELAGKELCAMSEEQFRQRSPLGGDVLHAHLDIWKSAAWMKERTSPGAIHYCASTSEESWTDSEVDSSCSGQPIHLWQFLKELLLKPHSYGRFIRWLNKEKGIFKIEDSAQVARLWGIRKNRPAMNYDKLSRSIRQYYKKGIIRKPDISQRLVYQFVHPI
# In short: as §1
# ETV7 = target: T10, ETV7 (Homo sapiens, UniProt Q9Y603 1-341); conditions: protein: recombinant; tags: N-terminal GST; dsDNA, one strand shown
# T10 sequence: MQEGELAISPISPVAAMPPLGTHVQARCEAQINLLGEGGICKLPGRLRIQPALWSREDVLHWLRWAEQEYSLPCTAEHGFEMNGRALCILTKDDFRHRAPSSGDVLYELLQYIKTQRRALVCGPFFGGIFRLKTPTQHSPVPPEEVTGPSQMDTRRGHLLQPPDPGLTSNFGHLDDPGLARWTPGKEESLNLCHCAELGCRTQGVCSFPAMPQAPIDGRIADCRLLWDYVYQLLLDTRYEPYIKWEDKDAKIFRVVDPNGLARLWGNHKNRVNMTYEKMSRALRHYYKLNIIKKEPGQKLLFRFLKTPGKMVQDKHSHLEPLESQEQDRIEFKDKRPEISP
# In short: as §1
# ELF5 = target: T11, ELF5 (Homo sapiens, UniProt Q9UKW6-2 1-255); conditions: protein: recombinant; tags: N-terminal GST; dsDNA, one strand shown
# T11 sequence: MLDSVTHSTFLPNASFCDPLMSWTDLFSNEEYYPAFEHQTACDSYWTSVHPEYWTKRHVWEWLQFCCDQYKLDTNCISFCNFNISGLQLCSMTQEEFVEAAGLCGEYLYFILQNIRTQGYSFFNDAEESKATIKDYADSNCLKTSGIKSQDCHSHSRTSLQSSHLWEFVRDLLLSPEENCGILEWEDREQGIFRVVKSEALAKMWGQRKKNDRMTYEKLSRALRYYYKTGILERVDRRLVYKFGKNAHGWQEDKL
# In short: as §1
# ETV3 = target: T12, ETV3 (Homo sapiens, UniProt P41162-2 1-143); conditions: protein: recombinant; tags: N-terminal GST; dsDNA, one strand shown
# T12 sequence: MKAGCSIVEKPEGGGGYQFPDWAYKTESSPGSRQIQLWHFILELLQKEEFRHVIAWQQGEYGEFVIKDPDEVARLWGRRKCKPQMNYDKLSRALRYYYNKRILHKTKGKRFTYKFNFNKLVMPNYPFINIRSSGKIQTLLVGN
# In short: as §1
# ETV6 = ETV6 (Homo sapiens, UniProt P41212 1-452); conditions: protein: recombinant; tags: N-terminal GST; dsDNA, one strand shown
# In short: as §1
# ETV5, sequence (P41161 whole entry): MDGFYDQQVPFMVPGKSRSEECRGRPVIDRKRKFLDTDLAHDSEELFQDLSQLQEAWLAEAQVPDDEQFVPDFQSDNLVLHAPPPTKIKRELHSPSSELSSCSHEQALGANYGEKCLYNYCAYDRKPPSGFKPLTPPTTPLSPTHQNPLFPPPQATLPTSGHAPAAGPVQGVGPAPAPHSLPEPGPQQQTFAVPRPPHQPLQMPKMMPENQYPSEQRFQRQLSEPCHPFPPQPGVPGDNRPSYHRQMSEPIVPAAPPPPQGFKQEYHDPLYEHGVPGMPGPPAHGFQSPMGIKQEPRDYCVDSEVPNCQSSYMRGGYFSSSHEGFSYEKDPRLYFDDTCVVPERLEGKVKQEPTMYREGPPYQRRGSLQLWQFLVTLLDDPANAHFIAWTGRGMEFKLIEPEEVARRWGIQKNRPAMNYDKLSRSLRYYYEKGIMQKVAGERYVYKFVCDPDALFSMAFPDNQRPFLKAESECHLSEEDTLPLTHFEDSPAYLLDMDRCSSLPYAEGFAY
# ELF4, sequence (Q99607 whole entry): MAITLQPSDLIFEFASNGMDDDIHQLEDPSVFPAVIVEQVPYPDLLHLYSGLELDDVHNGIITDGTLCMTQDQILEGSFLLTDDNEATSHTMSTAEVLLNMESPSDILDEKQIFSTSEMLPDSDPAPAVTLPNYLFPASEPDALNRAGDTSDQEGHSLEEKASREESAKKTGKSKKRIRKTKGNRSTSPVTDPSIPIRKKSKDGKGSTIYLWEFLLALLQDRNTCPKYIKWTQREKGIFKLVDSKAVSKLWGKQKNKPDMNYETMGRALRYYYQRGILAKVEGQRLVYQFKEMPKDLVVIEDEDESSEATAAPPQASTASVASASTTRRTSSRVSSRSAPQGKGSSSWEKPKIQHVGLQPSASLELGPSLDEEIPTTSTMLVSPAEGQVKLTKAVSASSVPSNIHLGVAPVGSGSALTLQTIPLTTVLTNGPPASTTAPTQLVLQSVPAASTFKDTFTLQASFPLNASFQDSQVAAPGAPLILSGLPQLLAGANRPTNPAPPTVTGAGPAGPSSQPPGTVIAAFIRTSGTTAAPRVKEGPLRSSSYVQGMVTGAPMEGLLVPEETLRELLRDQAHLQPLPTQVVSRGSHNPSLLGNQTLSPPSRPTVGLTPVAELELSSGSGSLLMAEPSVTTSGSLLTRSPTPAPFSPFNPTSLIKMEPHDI
# CRX, sequence (O43186 whole entry): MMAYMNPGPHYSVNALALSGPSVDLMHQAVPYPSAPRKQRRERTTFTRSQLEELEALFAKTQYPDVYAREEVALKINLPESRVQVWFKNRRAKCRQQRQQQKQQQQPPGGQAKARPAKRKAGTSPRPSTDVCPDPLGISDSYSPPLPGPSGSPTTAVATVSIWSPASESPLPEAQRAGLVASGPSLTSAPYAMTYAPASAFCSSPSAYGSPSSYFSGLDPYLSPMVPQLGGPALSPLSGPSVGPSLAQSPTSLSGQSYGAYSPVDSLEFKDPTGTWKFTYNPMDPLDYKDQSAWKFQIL
# ETV6, sequence (P41212 whole entry): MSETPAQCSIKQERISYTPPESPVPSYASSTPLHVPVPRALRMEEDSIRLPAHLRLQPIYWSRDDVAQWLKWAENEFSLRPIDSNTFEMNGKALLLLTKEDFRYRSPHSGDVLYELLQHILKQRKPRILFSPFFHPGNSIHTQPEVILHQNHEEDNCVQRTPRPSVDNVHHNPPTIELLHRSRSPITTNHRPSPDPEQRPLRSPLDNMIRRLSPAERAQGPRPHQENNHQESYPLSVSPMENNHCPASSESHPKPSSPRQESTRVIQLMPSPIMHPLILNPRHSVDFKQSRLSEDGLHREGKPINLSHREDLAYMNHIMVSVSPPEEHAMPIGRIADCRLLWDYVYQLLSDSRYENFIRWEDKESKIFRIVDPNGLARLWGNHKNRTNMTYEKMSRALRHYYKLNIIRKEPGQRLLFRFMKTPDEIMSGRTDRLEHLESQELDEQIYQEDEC
# HSF1, sequence (Q00613 whole entry): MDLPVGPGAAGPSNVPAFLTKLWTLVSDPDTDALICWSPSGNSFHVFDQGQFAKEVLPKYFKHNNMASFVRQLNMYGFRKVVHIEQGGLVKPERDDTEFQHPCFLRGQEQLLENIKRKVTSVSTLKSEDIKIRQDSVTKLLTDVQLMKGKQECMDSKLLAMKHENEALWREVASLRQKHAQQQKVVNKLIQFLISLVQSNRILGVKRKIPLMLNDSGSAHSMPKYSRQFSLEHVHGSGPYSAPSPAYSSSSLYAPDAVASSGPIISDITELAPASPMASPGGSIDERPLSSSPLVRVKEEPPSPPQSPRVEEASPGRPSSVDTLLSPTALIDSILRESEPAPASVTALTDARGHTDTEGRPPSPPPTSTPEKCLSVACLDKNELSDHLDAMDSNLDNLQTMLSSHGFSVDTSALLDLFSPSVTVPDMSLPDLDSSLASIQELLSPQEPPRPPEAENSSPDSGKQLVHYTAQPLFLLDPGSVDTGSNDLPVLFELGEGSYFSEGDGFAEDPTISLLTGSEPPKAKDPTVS
# ETV1, sequence (P50549 whole entry): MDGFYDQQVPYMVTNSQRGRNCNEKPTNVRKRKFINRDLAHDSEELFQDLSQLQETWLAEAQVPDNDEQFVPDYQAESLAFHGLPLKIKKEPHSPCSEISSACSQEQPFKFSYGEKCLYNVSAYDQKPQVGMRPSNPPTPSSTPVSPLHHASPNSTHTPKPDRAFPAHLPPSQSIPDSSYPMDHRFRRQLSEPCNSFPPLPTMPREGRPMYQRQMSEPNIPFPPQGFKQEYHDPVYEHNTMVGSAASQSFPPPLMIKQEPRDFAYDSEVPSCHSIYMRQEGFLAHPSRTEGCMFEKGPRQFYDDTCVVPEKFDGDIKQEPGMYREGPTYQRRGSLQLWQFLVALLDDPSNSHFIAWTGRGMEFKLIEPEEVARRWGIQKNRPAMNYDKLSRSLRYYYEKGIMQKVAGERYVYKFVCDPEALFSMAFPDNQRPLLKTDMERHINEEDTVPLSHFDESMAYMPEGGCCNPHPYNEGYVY
sequence,measurement,setting,value
TACCAT,binding signal,FEV,"1.14 fold enrichment (6-mer frequency, TF over GST control)"
same,binding signal,ETV5,"1.13 fold enrichment (6-mer frequency, TF over GST control)"
same,binding signal,HSF1,"1.14 fold enrichment (6-mer frequency, TF over GST control)"
same,binding signal,SPIC,"1.11 fold enrichment (6-mer frequency, TF over GST control)"
same,binding signal,ELF4,"1.22 fold enrichment (6-mer frequency, TF over GST control)"
same,binding signal,ELK4,"1.27 fold enrichment (6-mer frequency, TF over GST control)"
same,binding signal,ETV2,"1.15 fold enrichment (6-mer frequency, TF over GST control)"
same,binding signal,ELF3,"1.16 fold enrichment (6-mer frequency, TF over GST control)"
same,binding signal,CRX,"1.23 fold enrichment (6-mer frequency, TF over GST control)"
same,binding signal,ETV1,"1.2 fold enrichment (6-mer frequency, TF over GST control)"
same,binding signal,ERF,"1.22 fold enrichment (6-mer frequency, TF over GST control)"
same,binding signal,ETV3L,"1.25 fold enrichment (6-mer frequency, TF over GST control)"
same,binding signal,ETS2,"1.22 fold enrichment (6-mer frequency, TF over GST control)"
same,binding signal,SPDEF,"1.16 fold enrichment (6-mer frequency, TF over GST control)"
same,binding signal,ETV7,"1.16 fold enrichment (6-mer frequency, TF over GST control)"
same,binding signal,ELF5,"1.14 fold enrichment (6-mer frequency, TF over GST control)"
same,binding signal,ETV3,"1.17 fold enrichment (6-mer frequency, TF over GST control)"
same,binding signal,ETV6,"1.17 fold enrichment (6-mer frequency, TF over GST control)"
